Measurements taken from PubChem BioAssay AID1508642 (National Center for Advancing Translational Sciences (NCATS), 2021).
Among all 43,000 compounds or so, about 200 (0.47%) were called active. Not shown: some 12% with an inconclusive outcome. The sample holds actives, similar compounds and a random draw of the others, so the mix is not that of the screen. Calls come from the whole dose curve; as a rule, active = well fitted cell-killing curve with a large enough effect; inconclusive = small, poorly fitted or top-dose-only effect, or effect the other way; inactive = flat fitted curve, though single readings scatter.

Experiment: Cell viability qHTS assay in S16 Pmp22-F2sN cells; note: nearly all actives have a fitted effect of over 65% in size
Details: S16 Pmp22-F2sN Schwann cells (luciferase reporters placed in the Pmp22 gene) viability, CellTiter-Glo, 24 h; series mostly up to 57.5 µM; activity change, negative = cytotoxicity: at the top concentration
Source text: Assay Provider: Jim Inglese Ph.D. National Center for Advancing Translational Science, National Institutes of Health, Rockville, MD CMT is a heterogeneous group of neurological disorders that affect approximately 1 in 2,500 people. In particular, the most common form of CMT, CMT1A is genetically linked to the duplication of the PMP22 gene which leads to Schwann cell overexpression, thus manifesting itself as a typical case of dose-sensitive diseases. To identify small molecule compounds that can mediate the expression of PMP22 we developed a phenotypic assay screening strategy by utilizing genome editing techniques to construct Schwann cell lines containing novel reporter technology to monitor the transcriptional or translational regulation of PMP22. For high sensitivity we use a bioluminescent reporter system embedded in the 3' UTR of the PMP22 gene (S16(c9) Pmp22-F2sN) to identify compounds that inhibit gene expression. […] We can further discriminate the effect of all transcriptionally active molecules on PMP22 translation or stability with an assay that incorporates a short NLuc peptide (HiBiT) at the C-terminus of expressed PMP22 (S16(f8) PMP22-HiBiT) allowing alpha complementation and luminescence detection of membrane-associated PMP22 protein. These assays were screened against the NCATS Sytravon Library Collection. Miniaturization of these assays to 1536-well plate format for quantitative high throughput screening (qHTS) yielded rich data sets immediately from the qHTS assay (S16(c9) Pmp22-F2sN), when compared with data from a cell viability assay (Cell TiterGlo) to identify compounds that decreased the output signals through cellular toxicity to streamline the selection process of actives for subsequent characterization using the HiBiT assay (S16(f8) PMP22-HiBiT).
Cell viability assay in S16 Pmp22-F2sN cells PROTOCOL TABLE (format as described by Inglese J, Shamu CE and Guy RK. 2007) SEQUENCE No. (e.g., 1, 2, 3, etc.); […] (e.g., Cells, Incubation, Reagent, etc.); VALUE and DESCRIPTION. 1. Cells. Add 500-1,000 cells in 4 uL in growth media (DMEM High Glucose, No Phenol Red media + 10% heat-inactivated FBS + 1% Pen/Strep supplemented media) per well into Greiner 1536-well white/solid bottom high base, TC-treated plates. 2. Compounds. Library compounds and controls added at 23nL per well, transferred by Pin Tool. 3. Incubation. Incubate plates at 37C, 5% CO2, 95% RH for 24 h. 4. Reagent. Add 3uL CellTiter-Glo per well of Greiner 1536-well plates. 5. Incubation. Incubate plates at room temperature for 15 min., protect from light. 6. Detector. FLuc luminescence measured using CCD-based camera (Viewlux). NOTES (numbers refer to Sequence numbers above; values are from representative experiments) 6. Luminescence Read: Clear filter; Exposure = 1 sec, Gain = High, Speed = Slow, Binning = 2X REFERENCES: 1. Inglese J, Shamu CE and Guy RK, Reporting data from high throughput screening of small molecule libraries, Nature Chemical Biology, 2007, 3(8): 438-441. doi.org/10.1038/nchembio0807-438 2. Yasgar A, Shinn P, Jadhav A, Auld DS, Michael S, Zheng W, Austin CP, Inglese J and Simeonov A, Compound Management for Quantitative High-Throughput Screening. J. Assoc. Lab. Auto., 2008, 13: 79-89. doi: 10.1016/j.jala.2007.12.004
% is set by controls: 0 for no effect and ±100 for the full control effect; potency is the fitted concentration of half-maximal effect.

| Structure (SMILES) | activity change, negative = cytotoxicity | Potency |
| --- | --- | --- |
| Cc1ccc2c(=O)c(C(=O)c3cccc(Cl)c3)cn(CC(=O)NCc3ccccc3)c2n1 |  | 10 µM (active) |
| CCN1CCC(N(Cc2ccc(F)cc2)C(=O)Nc2cc(C)ccc2C)CC1 | -12.8% (inactive) |  |
| O=C(NCCc1ccc(Cl)cc1)c1ccc2c(c1)N(Cc1ccc(F)cc1)C(=O)CS2 | -25.4% (inactive) |  |
| CC(C)S(=O)(=O)c1oc(-c2ccc(F)cc2)nc1S(=O)(=O)c1ccc(F)cc1 |  | 3.16 µM (active) |
| CCOc1ccccc1NC(=O)Cn1c(=O)n(Cc2ccccc2)c(=O)c2c(C)c(C(=O)N(C)C)sc21 | 5.8% (inactive) |  |
| COc1ccc(CCNC(=O)c2cn(C)c3ccc(S(=O)(=O)N(C)C4CCCCC4)cc3c2=O)cc1OC | -12.3% (inactive) |  |
| Cc1ccc(NC(=O)c2oc3ccccc3c2NC(=O)Cc2cccs2)cc1 | 10.9% (inactive) |  |
| COc1ccc(-n2c(SC)nc3sc4c(c3c2=O)CCN(C(C)=O)C4)cc1 | 2.85% (inactive) |  |
| Cc1nnc(SCc2cc(=O)c3cc(F)ccc3[nH]2)n1C | 12.3% (inactive) |  |
| Cc1ccc(-c2nc(Cn3c(=O)cc(-c4ccccc4)c4c(C)nn(C)c43)c(C)o2)cc1 | 0.847% (inactive) |  |
| Cc1ccc(CN2CCc3nc(N4CCN(C)CC4)ncc3C2)cc1 | 1.27% (inactive) |  |
| COC(=O)c1c(NC(=O)C(C)Oc2ccc(Cl)c(C)c2)sc(C)c1C (stereo not drawn) | 0.0514% (inactive) |  |
| Cc1ccccc1NC(=O)Cn1c(=O)n(CC2CCC(C(=O)NCCc3ccccc3)CC2)c(=O)c2ccccc21 (stereo not drawn) | 16.1% (inactive) |  |
| Cc1ccc2nc(CN3CCN(S(=O)(=O)c4ccc(C)c(C)c4)CC3)oc2c1 | 10.1% (inactive) |  |
| CCOC(=O)C1CCN(c2csc3ccc(C)cc3c2=O)CC1 | 3.59% (inactive) |  |
| CC1CCCCN1CC(=O)N1CCCc2c1c(=O)oc1ccc(OCc3ccccc3)cc21 (stereo not drawn) | 0.438% (inactive) |  |
| COc1ccc(-c2nc(CN3CCC(C(=O)NCCN(CC(C)C)CC(C)C)CC3)c(C)o2)cc1OC | -2.77% (inactive) |  |
| COc1ccc(Cl)cc1NC(=O)c1sc2nc3c(cc2c1N)CN(C)CC3 | 19.1% (inactive) |  |
| O=c1cc(CSc2ncn[nH]2)[nH]c2ccc(F)cc12 | 0.415% (inactive) |  |
| CC(C)Oc1ccc(CNC(=O)C2CCN(c3nc4ccccc4n(C)c3=O)CC2)cc1 | 8.64% (inactive) |  |

| Structure (SMILES) | activity change, negative = cytotoxicity | Potency |
| --- | --- | --- |
| COc1ccc(-c2nc(SCC(=O)N3CCCCC3C)n[nH]2)cc1 (stereo not drawn) | 0.441% (inactive) |  |
| CC(=O)N1CCCc2cc(S(=O)(=O)N3CCCC(C(=O)NCc4ccc(Cl)cc4)C3)ccc21 (stereo not drawn) | -24.1% (inactive) |  |
| COc1ccc(OC)c(CNC(=O)CN2C(=O)CCn3nc(-c4cn(C)c5ccccc45)cc32)c1 | 2.98% (inactive) |  |
| CCCCN(CCCNC(=O)c1cc(Nc2ccccc2OC)nc2ccccc12)c1ccccc1 | 9.74% (inactive) |  |
| Cc1ccc(NC(=O)Cn2nnc3sc4c(c3c2=O)CCC(C)C4)cc1 (stereo not drawn) | 10.1% (inactive) |  |
| CC(=O)N1CCCc2cc(S(=O)(=O)N3CCCC(C(=O)N4CCN(c5cccc(Cl)c5)CC4)C3)ccc21 (stereo not drawn) |  | 25.1 µM (active) |
| COc1c(Cl)cc(Cl)cc1C(=O)Nc1cccc2cccnc12 | 3.69% (inactive) |  |
| CCOc1ccccc1CNC(=O)c1cnc2c(-c3ccc(OCC)c(OCC)c3)c(C)nn2c1C | -2.71% (inactive) |  |
| COCCN(Cc1ccco1)C(=O)Cn1ncc2c([nH]c3ccccc32)c1=O | 0.904% (inactive) |  |
| COc1cc(C(=O)NCC(c2ccc(Cl)cc2)N2CCOCC2)cc(OC)c1OC (stereo not drawn) | 0.597% (inactive) |  |
| CCOc1ccc(-c2cc3nc(C4CCN(C(=O)OC(C)(C)C)CC4)c(C(=O)Nc4ccc(C(=O)OC)cc4)cn3n2)cc1 | 4% (inactive) |  |
| CCOc1ccccc1CNCc1c(C(=O)O)c(C)n(Cc2ccc(C)cc2)c1C | -0.973% (inactive) |  |
| COc1ccc(C2NC(=O)N(C)C3=C2C(=O)N(c2ccc(C(=O)O)cc2)C3)cc1 (stereo not drawn) | 8.03% (inactive) |  |
| Cc1ccc(N(CC(=O)NCc2ccc(Cl)cc2)S(=O)(=O)N(C)C)cc1 | 13.9% (inactive) |  |
| COC(=O)c1ccc(NC(=O)c2cc(S(=O)(=O)N3CCC(C)CC3)cn2C)cc1 | -14.5% (inactive) |  |
| COc1cn(CC(=O)Nc2cccc(C)c2C)c(CN2CCCCC2)cc1=O | -2.31% (inactive) |  |
| Cc1c(C)n(Cc2ccc(Cl)cc2)c2ccc(C(=O)NCCc3ccc(S(N)(=O)=O)cc3)cc12 | -7.69% (inactive) |  |
| Cc1c(CNC2CCCCC2)c(C(=O)O)c(C)n1Cc1cccc(Cl)c1 | 22.4% (inactive) |  |
| COc1cccc(N2CCN(S(=O)(=O)c3ccc4c(c3)CCCN4C(C)=O)CC2)c1 | -1.03% (inactive) |  |
| COC(=O)c1ccc(NC(=O)CSc2n[nH]c(-c3ccccc3)n2)cc1 | 13.3% (inactive) |  |

| Structure (SMILES) | activity change, negative = cytotoxicity | Potency |
| --- | --- | --- |
| CC(=O)Nc1cccc(NC(=O)CSc2nccn2Cc2ccc3c(c2)OCO3)c1 | 5.54% (inactive) |  |
| Cc1c(Cl)cccc1NC(=O)C(=O)NCCc1csc2nc(-c3ccccc3F)nn12 | -22.5% (inactive) |  |
| COc1cc2nc(SCc3ccc(F)cc3)n3nc(CCn4c(C)nc5ccccc54)nc3c2cc1OC | -6.47% (inactive) |  |
| COc1ccc(N2CCN(c3nc(-c4ccccc4F)nc4ccccc34)CC2)cc1 | -1.56% (inactive) |  |
| Cc1ccc(Nc2c(-c3ccc(Cl)cc3)nc3sccn23)c(C)c1 | 28.2% (inactive) |  |
| Cc1ccc(C)c(NC(=O)CSC2=Nc3ccccc3N=C(c3ccc(F)cc3)C2)c1 | -2.61% (inactive) |  |
| COC(=O)c1ccc(-c2nc3cc(NC(C)=O)ccc3o2)cc1 | 5.12% (inactive) |  |
| COc1ccc(N2CCN(S(=O)(=O)c3ccc(-c4coc(C)n4)cc3)CC2)cc1 | -6.43% (inactive) |  |
| CSc1oc(-c2cccs2)nc1S(=O)(=O)c1ccc(Br)cc1 | -0.0965% (inactive) |  |
| Cc1ccc(C)c(N2CCN(C(=O)Cn3ncc4c(=O)oc5ccc(C)cc5c43)CC2)c1 | 4.69% (inactive) |  |
| Cc1ccc2nc(COc3ccccc3NC(=O)Nc3ccc(F)c(Cl)c3)cc(=O)n2c1 | -13.1% (inactive) |  |
| CC(=O)c1ccc(NC(=O)CCc2nc(-c3ccc(C)cc3)no2)cc1 | -13.9% (inactive) |  |
| COc1ccc(NC(=O)CN2C(=O)COc3ccc(S(=O)(=O)N4CCOCC4)cc32)cc1 | 19.3% (inactive) |  |
| CCOc1ccc(C2C(C(=O)Nc3ccc(Cl)cc3)=C(C)Nc3nc(C(F)(F)F)nn32)cc1 (stereo not drawn) | -26.8% (inactive) |  |
| Cc1ccccc1NC(=O)Cn1c(=O)n(Cc2ccco2)c(=O)c2ccc(C(=O)NC3CCCC3)cc21 | 7.6% (inactive) |  |
| CCCCS(=O)(=O)c1oc(-c2cccs2)nc1S(=O)(=O)c1ccccc1 |  | 2.51 µM (active) |
| CCc1nn(CC(=O)N2CCN(c3ccc(Cl)cc3)CC2)c(=O)c2cc3occc3n12 | 1.57% (inactive) |  |
| Cc1cccc(OCC(=O)N(Cc2ccc(C(C)C)cc2)Cc2ccco2)c1C | -22% (inactive) |  |
